AHR activator – AHR activators, primary screen, cell-based, luminescence, luciferase reporter, human. AID 2796, 2010. AHR-responsive luciferase reporter cells. activation, % at 5 µM. 320,000 compounds, 2.5% hits. Aryl hydrocarbon receptor (Homo sapiens), P35869; in the data active = activation above about 47%;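 note: 0% = vehicle wells and 100% = reference agonist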
APOBEC3A inh – APOBEC3A ssDNA deaminase inhibitors, primary screen, selectivity assay for APOBEC3G inhibitor project, biochemical, FAM/TAMRA oligo cleavage fluorescence. inhibition, % at 20 µM. recombinant A3A, FAM/TAMRA ssDNA deamination fluorescence. DNA dC->dU-editing enzyme APOBEC-3A (Homo sapiens), P31941. 330,000 compounds, 0.41% hits;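 active = at least 40% inhibition at 20 µM here, with at most 30% in a related deaminase screen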;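 note: plate controls were A3A with DMSO for no effect and wells lacking A3A enzyme for full effect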
Target sequence (P31941 whole entry, looked up): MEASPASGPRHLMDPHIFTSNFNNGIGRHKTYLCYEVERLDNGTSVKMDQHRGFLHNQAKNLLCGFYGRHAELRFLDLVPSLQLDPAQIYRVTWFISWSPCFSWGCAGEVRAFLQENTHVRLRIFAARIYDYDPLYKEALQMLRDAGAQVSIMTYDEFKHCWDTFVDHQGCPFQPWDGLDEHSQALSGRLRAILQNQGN
APOBEC3G inh – APOBEC3G DNA deaminase inhibitors, primary screen, biochemical, fluorescence, single-stranded DNA substrate, uHTS. recombinant A3G, ssDNA deamination FAM/TAMRA fluorescence. AID 493012, 2011. 330,000 compounds, 0.28% hits. DNA dC->dU-editing enzyme APOBEC-3G (Homo sapiens), Q9HC16. inhibition, % at 20 µM;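 active = inhibition of at least 40% at 20 µM, with no more than 30% in the related APOBEC3A deaminase screen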;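 note: plate controls were DMSO wells with A3G for no effect and wells lacking A3G enzyme for full effect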
Target sequence (Q9HC16 whole entry, looked up): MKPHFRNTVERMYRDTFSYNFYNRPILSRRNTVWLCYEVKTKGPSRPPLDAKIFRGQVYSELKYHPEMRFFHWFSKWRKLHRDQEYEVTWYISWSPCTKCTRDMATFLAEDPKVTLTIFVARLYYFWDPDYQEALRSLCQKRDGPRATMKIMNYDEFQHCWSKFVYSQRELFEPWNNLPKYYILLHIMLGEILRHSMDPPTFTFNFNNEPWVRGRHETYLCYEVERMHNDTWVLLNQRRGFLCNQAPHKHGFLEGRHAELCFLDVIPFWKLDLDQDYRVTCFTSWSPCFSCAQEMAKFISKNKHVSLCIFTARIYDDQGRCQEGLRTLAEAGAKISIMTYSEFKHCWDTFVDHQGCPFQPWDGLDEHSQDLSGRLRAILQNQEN
NTR1 ag – agonists of human NTR1, primary screen, imaging, U2OS cells, beta-arrestin-GFP, high content; Neurotensin receptor type 1 (Homo sapiens), P30989; NTR1-U2OS beta-arrestin-GFP spot imaging, agonist mode; activation, % at 20 µM; 330,000 compounds, 0.17% hits;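 active = activation at or above 40% of the spot to cytoplasm intensity ratio, with at least 20 cells analyzed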;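 note: 0% = DMSO without peptide and 100% = 100 nM NTR1 peptide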
The depositor's hits bear a star; . = no result given. Shown are actives, neighbours in structure and some others; about 3.2% of the full set was active somewhere.

SMILES	AHR activator	APOBEC3A inh	APOBEC3G inh	NTR1 ag
CCC(=O)N1CCN(c2ccccc2NC(=O)COc2ccccc2Cl)CC1	68*	-3	-6	3
COc1ccc2oc(=O)c(C(=O)Nc3cccc(C(C)=O)c3)cc2c1	4	-5	-7	2
Cn1c(=NC(=O)c2ccco2)sc2ccccc21	71*	-2	-9	2
O=C(/C=C/c1ccccc1)OCC(=O)N1CCCC1	0	0	-4	-1
C=C1[C@@H](OC(C)=O)CC[C@]2(C)[C@@H]1C[C@@H]1C[C@H](OC(C)=O)C(C)=C([C@@H](OC(C)=O)[C@@H]2OC(C)=O)C1(C)C	0	-2	-4	2
CCOC(=O)CCc1c(C)nc2cc(-c3ccc(Cl)cc3)[nH]n2c1=O	13	1	0	-6
COc1ccc2nc(/N=C/c3c(C)[nH]n(-c4ccc(C)cc4)c3=O)sc2c1	52*	0	-3	-2
CC1(C)CC(=O)C=C(c2ccc3c(c2)OCO3)C1	59*	-1	-2	0
O=C(/C=C/c1ccco1)Nc1cccc2cccnc12	48*	2	-8	1
Clc1nc2ccccc2cc1-c1nnn(-c2ccccc2Br)n1	17	-3	-4	0
COc1ccccc1C(=O)NC(=S)Nc1ccccc1N1CCCC1	53*	-4	-3	2
COC(=O)c1cn(NC(=O)Cc2ccccc2Br)c(=O)c2ccccc12	3	-3	-7	0
COc1ccccc1CN(C)C(=O)c1cc(-c2cc(OC)c(OC)c(OC)c2)nc2ccccc12	32	-2	-10	10
CCc1nc2ccccc2c2nc3ccccc3n12	51*	-3	-6	3
O=C(N/N=C/c1cc2c(cc1[N+](=O)[O-])OCO2)c1ccc2c(c1)OCO2	9	3	-5	2
O=C(NCc1cccnc1)c1ccc(-c2cccc(Cl)c2Cl)o1	22	-1	-2	-2
Cc1ccccc1NC(=O)OCc1cccnc1Oc1ccc(Cl)cc1	7	-2	-9	2
N#C/C(=C(/O)C(Cl)(Cl)Cl)c1nc2ccccc2[nH]1	53*	-4	-5	4
N#C/C(=N\Nc1ccccc1)C(=N)N1CCOCC1	6	-4	-3	1
COCCNC(=O)c1c(N)n(CCCn2ccnc2)c2nc3ccccc3nc12	53*	0	-4	-1
CCOC(=O)C1(Cc2cccc(OC)c2)CCCN(CCO)C1 (stereo not drawn)	4	-7	3	0
COCCOc1ccc(C(F)(F)F)cc1NC(=O)c1ccc(C(F)(F)F)cc1	70*	2	-5	4
Cc1nc(C/C(=N\Nc2ccccc2)c2ccc(O)cc2O)cs1	21	1	29	3
Cc1cc(C(=O)Nc2ccc(Cl)cc2)c2ccccc2n1	66*	-2	-2	4
COc1ccc(CCNc2nc(-c3ccc(O)cc3)cs2)cc1OC	39	1	2	1
SMILES	AHR activator	APOBEC3A inh	APOBEC3G inh	NTR1 ag
N#Cc1c(N)nc2c(c1N)CC(=O)N2c1ccc(Cl)cc1	89*	2	-7	2
COC(=O)c1ccc(OCc2nn[nH]n2)cc1	-2	0	0	1
C=CCc1cccc(/C=N/NC(=O)CNc2ccccc2OC)c1O	61*	-1	-3	4
COc1cccc(C(=O)N/N=c2/oc3ccccc3cc2C(N)=O)c1	18	-5	-12	1
CCOc1ccc(NC(=O)c2cc(OC)nc3ccccc23)cc1	65*	-1	-5	4
Fc1ccc2nc(Nc3nc4c(F)cccc4s3)sc2c1	62*	-1	-6	9
Cc1ccc2nc(/C=C/c3cccc(F)c3)ccc2c1	48*	1	1	1
Cc1cc(NC(=O)CSc2ccc(-c3ccc(F)cc3)nn2)no1	4	1	10	1
COc1cccc(C(=O)NC(=O)Nc2cc(C)[nH]n2)c1	51*	7	-1	0
CCCCOc1ccc(S(=O)(=O)N2CCN(C)CC2)cc1	0	-6	-6	0
CCN(CC)C(=O)c1[nH]cnc1C(=O)Nc1ccc(OC)cc1	65*	-2	-10	0
COc1ccc(CNc2nc3ccccc3n2C)c(OC)c1	26	-3	3	1
C/C(=N\Nc1ccc([N+](=O)[O-])cc1)c1ccc(-n2nncc2C)cc1	50*	3	-3	-2
CC(=O)Nc1ccc(S(=O)(=O)NNC(=O)c2ccc3c(c2)OCO3)cc1	4	-3	-10	1
Cc1c(C(=O)N(C)C(C)c2ccccn2)oc2c(F)cccc12 (stereo not drawn)	54*	-2	-7	0
CC(C)c1ccc(OCC(=O)NN2C(=O)c3ccccc3C2=O)c(Br)c1	4	-2	-12	1
CCOC(=O)CNC(=S)N1CCn2c(nc3ccccc32)C1	19	0	-2	2
CCCc1cc(=O)n2[nH]c(-c3ccc(C)cc3)cc2n1	69*	-3	-3	1
CCn1cc(S(=O)(=O)Nc2cc(F)ccc2C)cn1	-1	-3	8	0
CN(CC1CCOCC1)C(=O)CC1C(=O)NCCN1Cc1ccc(F)c(F)c1 (stereo not drawn)	-2	-1	-6	-1
COc1cccc(/C=N/NC(=O)Cn2cnc3c2c(=O)n(C)c(=O)n3C)c1OC	10	-1	-7	0
Cc1cc(C(=O)N/N=C/c2cccc([N+](=O)[O-])c2)c(C)o1	72*	0	0	0
COc1ccc(CN2CCNC(=O)C2CC(=O)NCCc2c[nH]c3ccccc23)c(OC)c1 (stereo not drawn)	2	-3	-4	1
O=C(Nc1ccccc1)Nc1nnc(-c2cccs2)s1	115*	-4	-9	1
O=C(NCCc1ccc(Cl)cc1)C1CCN(c2ncccn2)CC1	0	1	-11	1
SMILES	AHR activator	APOBEC3A inh	APOBEC3G inh	NTR1 ag
C/C(=N\NC(=O)Cc1c(Cl)cccc1Cl)c1cccnc1	.	2	-1	0
Cn1nccc1C(=O)Nc1nnc(C2CC2)s1	26	0	8	1
CCN(CC)C(=O)CSc1nc(N)c(C#N)c(-c2cccs2)c1C#N	77*	0	-5	3
CCC(=O)N1CCc2cc(S(=O)(=O)N3CCN(c4ccccc4)CC3)ccc21	-1	-2	-4	8
COc1ccc(NC(=O)CCCn2nc(C)c3c(C)n(-c4ccccc4)nc3c2=O)cc1	1	-3	-5	0
CC(C)OCCCn1c(SCC(=O)N2CCc3ccccc32)nc2ccccc2c1=O	5	-1	-8	7
Cc1ccc(Nc2nnc(SC/C(O)=C(\C#N)c3nc4ccccc4[nH]3)s2)c(C)c1	55*	1	-1	3
CN1CCN(c2nc(-c3ccc(Cl)cc3Cl)nc3ccccc23)CC1	3	3	-3	1
